# Records with an inconclusive call do not appear. Entries that show only a call come without a potency. Activity calls are given as the source filed them. Unless noted, the call rests on the fitted dose curve; in most records, active means well fitted curve in the direction sought with a large enough effect in the repeat runs; inconclusive means weak or mixed curves; inactive means no such curve, though single readings can be large; an effect the other way counts as inactive or inconclusive.
# What was measured:
# [1] = molecular target: Calcium and integrin-binding protein 1 (Homo sapiens) (UniProt Q99828); assay: Primary qHTS for Identification of Calcium Integrin Binding Protein 1 (CIB1) Competitor (AID 1508620; active means well fitted curve in the direction sought with a large enough effect; an effect the other way counts as inactive or inconclusive;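 further: GST tagged CIB1 binding a fluorescein labelled alphaIIb integrin peptide tracer; top concentration of the series differs between compounds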)
# Sequence of Calcium and integrin-binding protein 1 (Homo sapiens) (Q99828 whole entry, looked up): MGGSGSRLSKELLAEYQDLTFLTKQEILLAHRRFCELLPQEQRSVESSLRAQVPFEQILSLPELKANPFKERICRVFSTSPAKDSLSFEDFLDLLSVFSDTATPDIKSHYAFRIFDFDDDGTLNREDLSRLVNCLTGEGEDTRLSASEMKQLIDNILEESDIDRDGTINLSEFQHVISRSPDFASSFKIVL
# Method in brief: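 Fluorescence polarization competition: CIB1-GST (1 uM final) preincubated with compound 15 min at room temperature, then FITC-labeled alphaIIb peptide (100 nM final) added for another 15 min. Polarization read at Ex 480/Em 540.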
# [2] = molecular target: Cytochrome P450 2D6 (Homo sapiens) (UniProt P10635); assay: Cytochrome P450 family 2 subfamily D member 6 (CYP2D6) small molecule antagonists: luciferase biochemical (cell-free) qHTS assay (AID 1645840); further: nearly all actives have a fitted effect of over 55% in size; further: potency means the concentration at half of the fitted maximal effect
# Sequence of Cytochrome P450 2D6 (Homo sapiens) (P10635 whole entry, looked up): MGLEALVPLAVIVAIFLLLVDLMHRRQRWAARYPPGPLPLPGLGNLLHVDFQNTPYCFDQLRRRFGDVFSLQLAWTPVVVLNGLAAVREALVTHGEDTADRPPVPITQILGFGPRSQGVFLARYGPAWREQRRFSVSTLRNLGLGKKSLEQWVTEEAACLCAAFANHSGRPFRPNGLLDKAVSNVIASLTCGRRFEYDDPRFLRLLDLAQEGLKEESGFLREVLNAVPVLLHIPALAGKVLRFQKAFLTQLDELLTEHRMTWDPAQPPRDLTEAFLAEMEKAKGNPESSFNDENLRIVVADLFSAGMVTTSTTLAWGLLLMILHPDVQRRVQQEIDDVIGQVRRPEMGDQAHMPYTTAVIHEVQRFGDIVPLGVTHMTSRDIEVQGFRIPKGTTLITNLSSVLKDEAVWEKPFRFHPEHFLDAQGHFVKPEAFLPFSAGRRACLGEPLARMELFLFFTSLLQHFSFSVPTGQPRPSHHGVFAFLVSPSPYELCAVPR
# Method in brief: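 P450-Glo CYP2D6 system: proluciferin substrate converted by enzyme to luciferin, read by luminescence proportional to activity. Enzyme-substrate mix with compound 10 min at room temperature, then NADPH regeneration 1 h before detection reagent.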
# [3] = molecular target: Cytochrome P450 2C9 (Homo sapiens) (UniProt P11712); assay: Cytochrome P450 family 2 subfamily C member 9 (CYP2C9) small molecule antagonists: luciferase biochemical (cell-free) qHTS assay (AID 1645842); further: nearly all actives have a fitted effect of over 55% in size; further: potency means the concentration at half of the fitted maximal effect
# Sequence of Cytochrome P450 2C9 (Homo sapiens) (P11712 whole entry, looked up): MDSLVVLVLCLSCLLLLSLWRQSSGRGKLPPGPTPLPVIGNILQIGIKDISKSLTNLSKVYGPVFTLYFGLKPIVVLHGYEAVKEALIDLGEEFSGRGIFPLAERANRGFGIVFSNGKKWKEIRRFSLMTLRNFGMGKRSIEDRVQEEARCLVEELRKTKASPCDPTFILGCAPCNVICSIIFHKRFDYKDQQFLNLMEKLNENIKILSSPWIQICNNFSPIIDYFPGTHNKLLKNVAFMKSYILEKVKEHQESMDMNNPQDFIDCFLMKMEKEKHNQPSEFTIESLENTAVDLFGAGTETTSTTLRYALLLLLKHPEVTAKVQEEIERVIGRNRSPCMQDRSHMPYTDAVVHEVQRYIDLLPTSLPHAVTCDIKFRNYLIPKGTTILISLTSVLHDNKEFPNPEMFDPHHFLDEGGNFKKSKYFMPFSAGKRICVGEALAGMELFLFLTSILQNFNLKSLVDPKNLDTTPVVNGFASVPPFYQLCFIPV
# Method in brief: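 P450-Glo CYP2C9 system: proluciferin substrate with enzyme in mix containing 0.4% BSA, 10 min at room temperature, then NADPH regeneration solution added and incubated 1 h at 37C. Detection reagent stopped reaction; luminescence read after 20 min as RLU.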
# [4] = molecular target: Cytochrome P450 3A4 (Homo sapiens) (UniProt P08684); assay: Cytochrome P450 family 3 subfamily A member 4 (CYP3A4) small molecule antagonists: luciferase qHTS assay (AID 1645841); further: potency means the concentration at half of the fitted maximal effect; nearly all actives have a fitted effect of over 45% in size
# Sequence of Cytochrome P450 3A4 (Homo sapiens) (P08684 whole entry, looked up): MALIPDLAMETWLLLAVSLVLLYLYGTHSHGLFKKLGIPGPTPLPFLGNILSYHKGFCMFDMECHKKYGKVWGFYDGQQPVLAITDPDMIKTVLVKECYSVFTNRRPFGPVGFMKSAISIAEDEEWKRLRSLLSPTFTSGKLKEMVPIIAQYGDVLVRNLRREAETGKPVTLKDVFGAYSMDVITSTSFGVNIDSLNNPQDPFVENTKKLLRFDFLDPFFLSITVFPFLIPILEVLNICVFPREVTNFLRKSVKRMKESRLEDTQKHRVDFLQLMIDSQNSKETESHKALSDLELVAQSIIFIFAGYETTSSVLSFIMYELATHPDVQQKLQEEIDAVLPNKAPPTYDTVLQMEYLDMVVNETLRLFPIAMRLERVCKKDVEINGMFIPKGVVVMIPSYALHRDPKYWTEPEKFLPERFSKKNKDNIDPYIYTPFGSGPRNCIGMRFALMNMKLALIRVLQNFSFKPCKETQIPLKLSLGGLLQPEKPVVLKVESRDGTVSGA
# Method in brief: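 P450-Glo CYP3A4 enzyme with proluciferin substrate was preincubated with DMSO-dissolved compounds for 10 min at room temperature. NADPH regeneration solution started a 1 h reaction. Detection reagent stopped it, and luminescence was read after 20 min.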
# [5] = Primary qHTS for inhibitors of nuclear receptor binding SET domain protein 2 (NSD2) in an isogenic RCH-ACV NSD2 p.E1099K mutant (9B) (AID 1645876; active means well fitted curve in the direction sought with a large enough effect; an effect the other way counts as inactive or inconclusive; further: potency means the concentration at half of the fitted maximal effect; nearly all actives have a fitted effect of over 70% in size)
# [6] = Primary qHTS for inhibitors of nuclear receptor binding SET domain protein 2 (NSD2) in an RCH-ACV wild type WT cells (2C) (AID 1645877; active means well fitted curve in the direction sought with a large enough effect; an effect the other way counts as inactive or inconclusive; further: potency means the concentration at half of the fitted maximal effect; nearly all actives have a fitted effect of over 70% in size)
SMILES,Potency [1],Potency [2],Potency [3],Potency [4],Potency [5],Potency [6]
CCOC(=O)CCNc1cc(N2CCc3ccccc3CC2)nc(-c2cccnc2)n1,inactive,10.7 µM (active),8.49 µM (active),,,
CCOc1cccc(NC(=O)c2ccc(N3CCCC3)c(C(F)(F)F)c2)c1,inactive,inactive,inactive,,,
C=CC(=O)N1CCC(Oc2cc3c(Nc4ccc(Cl)c(Cl)c4F)ncnc3cc2OC)CC1,inactive,2.68 µM (active),9.52 µM (active),0.239 µM (active),4.68 µM (active),4.68 µM (active)
Fc1ccc(-c2nc(-c3c(F)cccc3F)[nH]c2-c2ccncc2)cc1,inactive,2.68 µM (active),inactive,,,
COc1ccc(-c2cc3onc(-c4ccncc4)c3c(=O)n2C)cc1,inactive,9.52 µM (active),0.952 µM (active),,,
O=C(c1ccc(Cl)cc1)N1CCN(c2ccnc3cc(Cl)ccc23)CC1,inactive,8.49 µM (active),8.49 µM (active),,,
Cc1nc(N2CCN(C(=O)c3ccco3)CC2)c2c3c(sc2n1)CCCC3,inactive,10.7 µM (active),4.77 µM (active),,,
N#Cc1cccc(C(=O)Nc2cc(-c3ccccc3)nn2-c2ccccc2)c1,inactive,inactive,2.39 µM (active),,,
O=c1[nH]c2cccc(N3CCN(Cc4ccc(-c5ccccc5)cc4)CC3)c2o1,inactive,8.49 µM (active),5.35 µM (active),,,
O=C(OC1CN2CCC1CC2)N1CCc2ccccc2C1c1ccccc1 (stereo not drawn),inactive,19 µM (active),inactive,,,
O=C(Nc1ccccc1)N1CCC(Cc2cnc3ccccc3c2)CC1,inactive,26.8 µM (active),12 µM (active),,,
CS(=O)(=O)Nc1ccc2oc3c(OC(F)F)ccc(C(=O)Nc4c(Cl)cncc4Cl)c3c2c1,inactive,12 µM (active),3.38 µM (active),,,
CCc1ccc(-c2nc(CSCC(=O)NCCc3ccccc3)c(C)o2)cc1,inactive,15.1 µM (active),8.49 µM (active),,,
Cc1cccc(-c2[nH]ncc2-c2ccnc3ccccc23)n1,inactive,inactive,9.52 µM (active),,,
O=C(N[C@@H]1CCCc2c1cnn2-c1ccc(F)cc1F)c1ccccn1,inactive,inactive,21.3 µM (active),,,
COc1ccc(CN2CCN(C(=O)CCNC(=O)c3ccc(C(C)(C)C)cc3)CC2)cc1,inactive,15.1 µM (active),8.49 µM (active),,,
Cc1ccc(S(=O)(=O)N2CCC[C@H]2c2ccc(F)cc2)cc1,inactive,inactive,inactive,,,
CCOC(=O)C1=Cc2ccc(C(F)(F)C(F)(F)F)cc2N=C(N)C1,inactive,3.01 µM (active),12 µM (active),,,

SMILES,Potency [1],Potency [2],Potency [3],Potency [4],Potency [5],Potency [6]
O=C(Nc1ccc(C(F)(F)F)cn1)N1CCN(c2ncccc2C(F)(F)F)CC1,inactive,inactive,3.01 µM (active),,,
COc1ccc(S(=O)(=O)Nc2c(C)cc(C)cc2C)cc1,inactive,inactive,2.39 µM (active),,,
CCCc1cc2c(N3CCN(C4=NCC(C)(C)S4)CC3)ncnc2s1,inactive,0.952 µM (active),inactive,,,
O=C(C1CCCCC1)N(CCN1CCN(c2ccccc2O)CC1)c1ccccn1,inactive,10.7 µM (active),12 µM (active),,,
Cc1ccnn1-c1ccc(C(=O)N2CCN(S(=O)(=O)c3ccc(Cl)c(C(F)(F)F)c3)CC2)cc1,inactive,inactive,6.74 µM (active),,,
CC#C[C@@H](CC(=O)O)c1ccc(OCc2ccc(CN3CCC4(C=Cc5ccccc54)CC3)s2)cc1,inactive,15.1 µM (active),23.9 µM (active),,,
NC(N)=NC(=O)c1cnn(-c2cccc3ncccc23)c1C1CC1,inactive,inactive,inactive,,,
COc1ccc(OC)c(-c2ccc(NC(=O)c3ccncc3F)cc2)c1,inactive,inactive,1.51 µM (active),,,
Fc1ccc(-c2cncc(CN3CCN(c4cccc5c4OCCO5)CC3)c2)cc1,inactive,9.52 µM (active),10.7 µM (active),,,
C[C@@H]1C[C@H](C)CN(CCC(=O)Nc2ccc(Br)cc2)C1,inactive,0.0674 µM (active),inactive,,,
COc1cc(-c2nc(N[C@H](CO)Cc3ccccc3)ccc2C(=O)NCCOc2ccccc2)cc(OC)c1OC,inactive,12 µM (active),1.51 µM (active),,,
CC(C)c1cccc(C(C)C)c1NC(=O)Nc1ccc(Sc2ccc([N+](=O)[O-])cc2)cc1,inactive,inactive,inactive,,,
CCCCc1ccc(NS(=O)(=O)c2ccc(F)cc2)cc1,inactive,9.52 µM (active),1.69 µM (active),,,
O=C(NCCCN1CCC2(CC1)OCc1ccccc12)[C@H]1CCCN1Cc1ccccc1,inactive,2.13 µM (active),inactive,,,
O=C(NCCN1CCC(n2c(=O)[nH]c3ccccc32)CC1)c1cc2cc(F)ccc2[nH]1,inactive,15.1 µM (active),3.38 µM (active),,,
O=C(Nc1ccc(Cl)cc1)Nc1cccc(-c2cccc(N3CCCC3)n2)c1,inactive,6.74 µM (active),9.52 µM (active),,,
CCNC1(C(N)=O)CCN(c2ncnc3c2nc(-c2ccccc2Cl)n3-c2ccc(Cl)cc2)CC1,inactive,16.9 µM (active),2.13 µM (active),,,

# From PubChem BioAssay (NCATS)
